# Values without a mark were called inactive. Activity calls are given as the source filed them.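 The calls were made as follows: active = inhibition of at least 75% in the gel-based probe competition assay; inactive = inhibition below 75%.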
# Biological target: Platelet-activating factor acetylhydrolase (Mus musculus) (UniProt Q60963)
# Test: recombinant plasma PAF acetylhydrolase inhibition – biochemical, gel-based competitive ABPP, fluorescence, orthogonal assay, late-stage follow-up (AID 588474)
# Details: recombinant mouse pPAFAH, FP-Rh fluorescence, at 5 µM, stronger effect = higher value
# Sequence of Platelet-activating factor acetylhydrolase (Mus musculus) (Q60963 whole entry, looked up): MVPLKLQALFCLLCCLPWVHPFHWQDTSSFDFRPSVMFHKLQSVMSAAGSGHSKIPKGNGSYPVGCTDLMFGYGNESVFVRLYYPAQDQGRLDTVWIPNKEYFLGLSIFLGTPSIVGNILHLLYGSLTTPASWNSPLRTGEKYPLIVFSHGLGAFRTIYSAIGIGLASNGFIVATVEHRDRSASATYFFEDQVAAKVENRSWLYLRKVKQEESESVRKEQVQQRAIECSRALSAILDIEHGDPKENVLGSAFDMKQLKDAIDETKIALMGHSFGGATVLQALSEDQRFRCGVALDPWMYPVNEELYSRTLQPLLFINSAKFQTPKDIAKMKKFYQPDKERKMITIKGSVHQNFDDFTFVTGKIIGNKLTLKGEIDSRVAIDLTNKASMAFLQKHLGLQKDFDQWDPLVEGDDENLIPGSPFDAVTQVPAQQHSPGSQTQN
row,Structure (SMILES),inhibition
1,O=C(c1ccco1)c1cn(Cc2ccccc2Cl)c2ccccc12,9%
2,O=C(Oc1ccc([N+](=O)[O-])cc1)N1CCC(N2CCCCC2)CC1,84% (active)
3,NCCc1ccc(S(=O)(=O)F)cc1,16%
4,CN(C)C(=O)Oc1noc2cc(Cl)ccc12,99% (active)
5,N#Cc1ccccc1Cn1cc(C(=O)c2cccs2)c2ccccc21,44%
6,Cc1cc(C(=O)CS(=O)(=O)c2ccccc2)cc(C)c1OC(=O)N(C)C,36%
7,O=C(c1cccs1)c1cn(Cc2ccccc2Cl)c2ccccc12,43%
8,CN1C[C@H](CNC(=O)OCc2ccccc2)C[C@@H]2c3cccc4c3c(cn4C)C[C@H]21,15%
9,N#Cc1ccccc1Cn1cc(C(=O)c2ccccc2F)c2ccccc21,8%

# — PubChem BioAssay AID588474 (The Scripps Research Institute Molecular Screening Center, 2011)
